Experimental data: PubChem BioAssay (NCATS)
A number with no mark means an inactive call. Inconclusive results are not listed. Where a call stands in place of a potency, no number is given. Activity calls are given as the source filed them. Unless noted, calls come from the whole dose curve; as a rule, active = well fitted curve in the direction sought with a large enough effect; inconclusive = small, poorly fitted or top-dose-only effect, or another doubt; inactive = no such curve, though single readings can be large; an effect the other way counts as inactive or inconclusive.

Columns and labels:
[1] = qHTS for Inhibitors of Cell Surface uPA Generation: Validation Assay (AID 493164);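 note: RAW 264.7 macrophage cells exposed to compound for 18 h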
Outline: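 RAW 264.7, 4000 cells/well, o/n plating; cpd 7-pt 1:5 dilution 2.45 nM–38.3 uM final; 18 h, 37 C/5% CO2; ATP-Lite, 5 s luminescence exposure.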

[2] = biological target: Peptidyl-prolyl cis-trans isomerase NIMA-interacting 1 (Homo sapiens) (UniProt Q13526); assay: qHTS Validation Assay to Find Inhibitors of Pin1 (AID 504536; active = well fitted inhibition curve with a large enough effect in the polarisation, with a control signal flat, not every such curve was filed as active; the % refers to the polarisation; note: potency is the fitted concentration of half-maximal effect)
Peptidyl-prolyl cis-trans isomerase NIMA-interacting 1 (Homo sapiens), sequence (Q13526 whole entry, looked up): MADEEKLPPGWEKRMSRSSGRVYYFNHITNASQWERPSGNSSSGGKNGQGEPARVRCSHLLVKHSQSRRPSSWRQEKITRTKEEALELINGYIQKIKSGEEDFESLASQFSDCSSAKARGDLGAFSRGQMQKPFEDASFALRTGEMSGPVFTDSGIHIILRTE
Outline: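 Fluorescence polarization competition: compounds (titration) displace HiFluor-488-labeled Pin1-1b peptide from Pin1 (0.3 uM final) in pH 7.5 HEPES buffer with DTT, 10 min at room temperature; %Activity normalized to no-enzyme wells, curves fitted.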

[3] = biological target: phosphoglycerate mutase (Leishmania major) (UniProt Q4Q090); assay: qHTS Validation Assay to Find Inhibitors of Phosphoglycerate Mutase (AID 504548); details: Potency: inhibition qHTS; note: potency is the fitted concentration of half-maximal effect
phosphoglycerate mutase (Leishmania major), sequence (Q4Q090 1-553): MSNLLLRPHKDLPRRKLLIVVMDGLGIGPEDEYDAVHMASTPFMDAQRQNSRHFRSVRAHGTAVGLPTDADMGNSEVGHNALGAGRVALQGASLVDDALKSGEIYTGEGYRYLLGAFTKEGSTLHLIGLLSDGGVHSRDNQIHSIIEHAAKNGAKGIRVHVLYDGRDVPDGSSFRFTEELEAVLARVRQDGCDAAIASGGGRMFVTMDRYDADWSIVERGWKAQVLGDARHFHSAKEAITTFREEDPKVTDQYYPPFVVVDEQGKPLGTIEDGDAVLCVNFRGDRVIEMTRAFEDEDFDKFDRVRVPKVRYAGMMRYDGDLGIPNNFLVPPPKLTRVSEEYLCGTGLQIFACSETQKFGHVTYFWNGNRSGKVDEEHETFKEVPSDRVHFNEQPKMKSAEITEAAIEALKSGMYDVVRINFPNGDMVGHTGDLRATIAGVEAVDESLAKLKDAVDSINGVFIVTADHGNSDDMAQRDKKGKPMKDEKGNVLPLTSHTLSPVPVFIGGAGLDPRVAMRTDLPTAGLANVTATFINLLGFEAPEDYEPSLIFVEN
Outline: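 L. major PGAM (1.25nM final) was added to substrate buffer and pinned compound, incubated 45 minutes at room temperature, then Kinase-GloPlus added; luminescence read after 10 minutes. Buffer: 100 mM TEA pH 7.6, 5 mM MgCl2, 0.01% Tween-20.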

[4] = biological target: Ubiquitin carboxyl-terminal hydrolase 1 (Homo sapiens) (UniProt O94782); assay: Inhibitors of USP1/UAF1: Pilot qHTS (AID 504865); note: nearly all actives have a fitted effect of over 35% in size; note: potency is the fitted concentration of half-maximal effect
Ubiquitin carboxyl-terminal hydrolase 1 (Homo sapiens), sequence (O94782 whole entry, looked up): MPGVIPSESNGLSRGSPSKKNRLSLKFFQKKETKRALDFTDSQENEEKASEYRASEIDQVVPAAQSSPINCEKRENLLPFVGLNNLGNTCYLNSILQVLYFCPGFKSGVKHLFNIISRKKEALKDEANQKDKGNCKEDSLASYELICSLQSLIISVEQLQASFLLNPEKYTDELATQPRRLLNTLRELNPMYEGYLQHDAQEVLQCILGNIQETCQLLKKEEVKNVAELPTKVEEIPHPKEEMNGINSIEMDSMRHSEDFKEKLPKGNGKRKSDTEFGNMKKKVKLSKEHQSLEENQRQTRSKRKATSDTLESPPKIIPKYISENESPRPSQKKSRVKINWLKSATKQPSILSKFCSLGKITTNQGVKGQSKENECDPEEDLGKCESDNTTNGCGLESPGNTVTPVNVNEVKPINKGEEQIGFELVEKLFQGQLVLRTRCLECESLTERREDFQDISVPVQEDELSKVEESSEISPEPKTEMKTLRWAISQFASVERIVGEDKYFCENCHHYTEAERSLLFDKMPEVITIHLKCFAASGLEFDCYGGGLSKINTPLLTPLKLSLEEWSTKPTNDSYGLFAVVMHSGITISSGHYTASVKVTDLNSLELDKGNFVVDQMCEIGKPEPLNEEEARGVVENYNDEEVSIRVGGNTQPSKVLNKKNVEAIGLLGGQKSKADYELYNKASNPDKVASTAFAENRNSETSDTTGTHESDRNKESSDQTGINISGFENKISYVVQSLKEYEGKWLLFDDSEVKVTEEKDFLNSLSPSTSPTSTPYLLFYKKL
Outline: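 Deubiquitinase activity followed as kinetic rhodamine fluorescence release from 150 nM Ub-Rho. 1 nM USP1/UAF1 with compound, after 15 min room-temperature preincubation, in HEPES pH 7.8 buffer containing TCEP, EDTA, BSA and Tween-20.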

[5] = qHTS for Inhibitors of ATXN expression: Validation of Cytotoxic Assay (AID 588349); note: potency is the fitted concentration of half-maximal effect
Outline: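 HEK293 cells were dosed with titrated compounds for 72 hr at 37 degrees C. Viability was read by CellTiter Glo luminescence, with intracellular ATP as the marker of cell survival.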

[6] = biological target: Phosphoglycerate kinase, glycosomal (Trypanosoma brucei brucei) (UniProt P07378); assay: qHTS Validation Assay to Find Inhibitors of Phosphoglycerate Kinase (AID 504547)
Phosphoglycerate kinase, glycosomal (Trypanosoma brucei brucei), sequence (P07378 whole entry, looked up): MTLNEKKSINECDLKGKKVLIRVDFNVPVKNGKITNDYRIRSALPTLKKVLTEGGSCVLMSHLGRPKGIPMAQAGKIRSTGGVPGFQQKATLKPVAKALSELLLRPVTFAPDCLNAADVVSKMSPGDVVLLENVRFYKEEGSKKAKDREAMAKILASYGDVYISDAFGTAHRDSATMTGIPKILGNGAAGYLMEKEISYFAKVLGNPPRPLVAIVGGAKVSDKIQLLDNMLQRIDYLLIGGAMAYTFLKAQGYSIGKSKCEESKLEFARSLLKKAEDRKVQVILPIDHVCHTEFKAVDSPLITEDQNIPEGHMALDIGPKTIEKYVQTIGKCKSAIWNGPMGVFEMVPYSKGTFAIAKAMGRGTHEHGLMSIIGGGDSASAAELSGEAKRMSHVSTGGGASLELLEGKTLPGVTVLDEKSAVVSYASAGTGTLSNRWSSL
Outline: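 PGK activity was coupled to GAPDH (100nM final), which generates the unstable substrate 1,3-bisphosphoglycerate in-well. Reactions ran 60 minutes at room temperature in 100mM TEA pH 7.6, 5mM MgCl2, 0.01% Tween-20, then Kinase-Glo Plus luminescence was read.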

[7] = biological target: Galactokinase (Homo sapiens) (UniProt P51570); assay: qHTS Validation Assay for Inhibitors of Human Galactokinase (GALK) (AID 493189)
Galactokinase (Homo sapiens), sequence (P51570 whole entry, looked up): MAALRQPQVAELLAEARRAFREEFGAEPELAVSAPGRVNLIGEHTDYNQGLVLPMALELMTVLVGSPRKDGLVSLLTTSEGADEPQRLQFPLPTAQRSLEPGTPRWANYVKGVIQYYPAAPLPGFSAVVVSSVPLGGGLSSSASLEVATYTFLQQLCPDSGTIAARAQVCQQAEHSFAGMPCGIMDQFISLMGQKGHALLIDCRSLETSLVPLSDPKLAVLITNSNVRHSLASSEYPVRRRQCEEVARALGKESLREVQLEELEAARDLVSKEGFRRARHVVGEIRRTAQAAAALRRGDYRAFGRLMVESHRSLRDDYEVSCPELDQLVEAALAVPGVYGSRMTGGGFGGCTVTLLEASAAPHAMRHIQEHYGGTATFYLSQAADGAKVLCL
Outline: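 Inhibition was measured as remaining ATP, detected by luciferase luminescence after a 1 h room-temperature reaction. Final conditions: 5 nM GALK, 100 uM galactose, 35 uM ATP, pH 8.0 HEPES buffer.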

[8] = qHTS for Inhibitors of ATXN expression: Validation (AID 588378); note: nearly all actives have a fitted effect of over 75% in size; note: potency is the fitted concentration of half-maximal effect
Outline: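 Luciferase luminescence (Bright-Glo) from an ATXN2-FFLuc HEK293 line after 24 h compound exposure at 37 °C, preceded by a CellTiter-Fluor fluorescence viability read. Serial dilutions of a reference ATXN2 inhibitor and a luciferase inhibitor served as controls.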

[9] = biological target: DNA dC->dU-editing enzyme APOBEC-3G (Homo sapiens) (UniProt Q9HC16); assay: qHTS for inhibitors of Vif-A3G interactions: Validation (AID 588379)
DNA dC->dU-editing enzyme APOBEC-3G (Homo sapiens), sequence (Q9HC16 whole entry, looked up): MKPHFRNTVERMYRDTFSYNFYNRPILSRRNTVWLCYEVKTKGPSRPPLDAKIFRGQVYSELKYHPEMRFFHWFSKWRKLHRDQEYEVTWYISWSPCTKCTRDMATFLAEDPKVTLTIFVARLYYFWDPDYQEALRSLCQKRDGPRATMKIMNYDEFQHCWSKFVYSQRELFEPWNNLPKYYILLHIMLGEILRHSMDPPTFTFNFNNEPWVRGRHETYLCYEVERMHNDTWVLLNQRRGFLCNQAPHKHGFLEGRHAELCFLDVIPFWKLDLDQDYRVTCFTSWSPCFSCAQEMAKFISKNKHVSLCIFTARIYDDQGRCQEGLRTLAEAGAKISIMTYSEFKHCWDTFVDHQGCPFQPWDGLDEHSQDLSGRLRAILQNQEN
Outline: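 HeLa cells stably expressing Vif and A3G-eYFP, 700 cells/well, incubated overnight at 37 deg C, then exposed to compound overnight at 37 deg C. Inhibition of Vif-mediated degradation read as increased yellow fluorescence (Ex 488/Em 500-530) by laser-scanning cytometry.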

[10] = Validation screen for small molecules that induce DNA re-replication in SW480 colon adenocarcinoma cells (AID 504364)
Outline: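 SW480 cells seeded at 250 per well were exposed to compound or DMSO for 48 hr at 37 C, 5% CO2, then stained with Hoechst for 40 min. DNA content per nucleus was imaged (405 nm ex, 500-530 nm em).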

| Compound | outcome [1] | Potency [2] | Potency [3] | Potency [4] | Potency [5] | Potency [6] | Potency [7] | Potency [8] | Potency [9] | Potency [10] |
| --- | --- | --- | --- | --- | --- | --- | --- | --- | --- | --- |
| CN(CC[C@@H](Oc1ccc(C(F)(F)F)cc1)c1ccccc1)CC(=O)O | inactive | inactive | inactive | inactive | inactive | – | – | – | – | – |
| N#Cc1cc([N+](=O)[O-])c2sc(C(N)=O)[n+]([O-])c2c1 | inactive | inactive | inactive | – | inactive | inactive | – | – | – | – |
| COc1cc([C@@H]2c3cc4c(cc3[C@H](O)C3COC(=O)[C@@H]32)OCO4)cc(OC)c1OC (stereo partly specified) | inactive | inactive | inactive | – | – | inactive | inactive | inactive | – | – |
| CN(C)CCCc1cc(C(=O)Nc2ccc(-c3ccncc3)cc2)ccc1O | inactive | inactive | inactive | – | inactive | inactive | – | – | inactive | – |
| c1ccc(C(NCCNC(c2ccccc2)c2ccccc2)c2ccccc2)cc1 | – | inactive | inactive | – | – | inactive | – | – | – | – |
| O=c1cc(-c2ccccc2F)[nH]c2cc3c(cc12)OCO3 | inactive | inactive | inactive | inactive | – | inactive | – | – | – | – |
| O=C(O)CCC/C=C\C[C@@H]1[C@@H](/C=C/[C@H](O)C2Cc3ccccc3C2)[C@@H](F)C[C@@H]1O | inactive | inactive | inactive | – | inactive | inactive | – | inactive | – | – |
| CN1CC(O)C(O)C(O)C1CO (stereo unspecified) | inactive | inactive | inactive | inactive | inactive | inactive | – | – | – | – |
| CC(O)C(O)[C@H]1CNc2nc(N)[nH]c(=O)c2N1 (stereo partly specified) | inactive | inactive | inactive | inactive | inactive | inactive | – | inactive | – | – |
| CC(C)(C)c1cc(/C=C(\C#N)C(N)=S)cc(C(C)(C)C)c1O | inactive | – | inactive | – | – | – | inactive | – | – | inactive |
| CC[n+]1c(/C=C/C=C2/N(C)c3ccccc3C2(C)C)sc2ccccc21 | inactive | – | 19 µM (active) | 31.6 µM (active) | 3.16 µM (active) | – | – | 0.891 µM (active) | – | – |
| Brc1c(Br)c(Br)c2[nH]cnc2c1Br | inactive | inactive | – | inactive | inactive | inactive | – | – | – | – |
| C=CCNc1ncnc2ccc(Br)cc12 | inactive | inactive | inactive | inactive | inactive | inactive | – | inactive | – | – |
| CN(C)S(=O)(=O)c1ccc2c(c1)/C(=C/c1cc3c([nH]1)CCCC3)C(=O)N2 | inactive | – | inactive | 25.1 µM (active) | inactive | inactive | inactive | inactive | – | – |
| Cc1ccccc1/C=C/C1=NCCN1 | inactive | – | inactive | inactive | – | inactive | inactive | – | – | – |
| CCCC(=O)NCCc1c2n(c3ccc(OC)cc13)CCCc1ccccc1-2 | – | inactive | inactive | – | – | inactive | inactive | – | – | inactive |
| COc1cc(/C=C(\C#N)C(=O)Nc2nnc(C(F)(F)F)s2)ccc1OCc1ccc(C(F)(F)F)cc1C(F)(F)F | inactive | 23.9 µM (active) | inactive | 50.1 µM (active) | inactive | – | – | – | – | – |
| CCCCOC(=O)NS(=O)(=O)c1sc(CC(C)C)cc1-c1ccc(Cn2c(CC)nc3c(C)cc(C)nc32)cc1 | inactive | inactive | – | – | – | inactive | inactive | – | – | – |
| CCC1(O)CC2CN(CCc3c([nH]c4ccccc34)[C@@](C(=O)OC)(c3cc4c(cc3OC)N(C=O)C3[C@]45CCN4CC=C[C@@](CC)([C@@H](OC(C)=O)[C@]3(O)C(=O)OC)[C@H]45)C2)C1 (stereo partly specified) | inactive | – | inactive | – | – | inactive | inactive | – | – | – |
| CCCCCCCCCCC(C)(C)C(=O)Nc1c(OC)cc(OC)cc1OC | inactive | inactive | inactive | 44.7 µM (active) | inactive | – | – | inactive | – | – |
| COc1ccc(-c2cc3ncc(C)n3c(Nc3ncccc3C(N)=O)n2)cc1OC | inactive | inactive | inactive | inactive | – | inactive | – | – | – | – |
